We go through 14 compounds from PubChem BioAssay.

The source made the active and inactive calls.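 Rule for the calls, unless noted: active = inhibition at or above 50% at 10 µM; inactive = inhibition below 50%.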

The nature of assay [1]: inhibitors of TNFa-induced NFkB p65 translocation, primary screen, imaging, HUVEC, MLSMR starter and 10KST1 sets (AID 438;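 active = inhibition above 20% together with a positive visual image hit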;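 note: compound added about 3h40 before a 20 min TNFalpha stimulation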;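 for inhibition: signal is the nuclear over cytoplasmic p65 intensity ratio per well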). The settings on record: HUVEC TNFa-induced p65 nuclear translocation; cell count: measured here: nuclei count (cytotoxicity indicator), at 2.08 µM; inhibition: at 2 µM, stronger effect = higher value, 0% TNFa-plus-vehicle, 100% no-TNFa wells.
Assay [2] in a line: inhibitors of mutant huntingtin aggregation, primary screen, imaging, exon1htt(103Q)mCFP cells, high-content imaging (AID 483;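 active = visual image review flags a hit and inhibition of aggregation exceeds 20%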;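 note: compound exposure lasted 3 days before fixation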;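 for nuclei count: percent of the per-plate median nuclei count of sample wells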). The settings on record: exon1htt(103Q)mCFP cell line, aggregate imaging, at 2 µM; inhibition of aggregation: stronger effect = higher value; nuclei count: measured here: cell count, toxicity.
Assay [3] is described as follows: inhibitors of E-selectin induction by TNFa, primary screen, imaging, HUVEC, immunofluorescence, MLSMR starter and 10KST1 sets (AID 487;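 active = visually confirmed hit in the image check and inhibition above 20%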;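 for inhibition: signal is fraction of cell area covered by stained E-selectin grains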;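 for nuclei count: 100% = median nuclei count of all wells on the same plate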). Particulars: HUVEC TNFalpha-induced E-selectin immunofluorescence imaging, at 2 µM; inhibition: stronger effect = higher value; nuclei count: measured here: cell number, toxicity.
In assay [4] the target is Voltage-gated potassium channel subunit beta-2 (Rattus norvegicus) (UniProt P62483). Put plainly: KvBeta enzyme negative modulators, primary screen, biochemical, NADPH fluorescence (AID 622;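 active = fluorescence slope higher than the sample average by over 3 SD, cut at about -0.22 in these data, passing the limit was not always enough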;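 note: slope of raw intensity against log time taken from 70 to 1610 s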). Particulars: recombinant KvBeta, 4-cyanobenzaldehyde reduction, at 10 µM, stronger effect = higher value.
The target is the same in assay [5]. Put plainly: KvBeta positive modulators, primary screen, biochemical, NADPH fluorescence (AID 623;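 active = NADPH fluorescence slope more negative than the mean of all samples by about 3 SD, 99.7% confidence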;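 note: fluorescence intensity change per second fitted from 20 to 320 s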). The settings on record: Recombinant KvBeta, NADPH fluorescence decrease slope, 10 min; at 10 µM; stronger effect = lower value.
The target in assay [6] is Alpha-2C adrenergic receptor (Homo sapiens) (UniProt P18825). Kind of assay: modulators of alpha2C/GIRK thallium flux, primary screen, cell-based, HEK293 alpha2C/GIRK1/2 (AID 624;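 active = fluorescence slope after compound addition differing from the mean of all screened samples at 99.7% confidence, in either direction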;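 note: slope of fluorescence ratio to pre-addition baseline per second over 15 to 24 s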). The settings on record: thallium flux BTC fluorescence, at 10 µM, actives lie on both sides.
A short description of assay [7]: inhibitors of Sendai virus-induced IRF3 signaling, primary screen, TLR/RLR signaling modifier project, cell-based, Sendai virus stimulus, luciferase, 10K MLSCN set (AID 602276).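 Note: firefly luciferase from ISG56 promoter only with Renilla not read in this screen; 0% = Sendai virus plus DMSO and 100% = medium plus DMSO without virus.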 The settings on record: HEK293 RL24 IRF3 luciferase reporter, at 10 µM, stronger effect = higher value.
The nature of assay [8]: inhibitors of poly I:C-induced TLR3 signaling, primary screen, cell-based, poly I:C stimulus, luciferase, 10K MLSCN set (AID 602277;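 active = inhibition of the reporter signal at or above 50%; inactive = inhibition below 50%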). The settings on record: HEK293-TLR3 RL24 IRF3 luciferase reporter, at 10 µM, stronger effect = higher value. (In a reporter assay the amount or activity of a reporter protein is the signal.)

Alpha-2C adrenergic receptor (Homo sapiens), sequence (P18825 whole entry, looked up): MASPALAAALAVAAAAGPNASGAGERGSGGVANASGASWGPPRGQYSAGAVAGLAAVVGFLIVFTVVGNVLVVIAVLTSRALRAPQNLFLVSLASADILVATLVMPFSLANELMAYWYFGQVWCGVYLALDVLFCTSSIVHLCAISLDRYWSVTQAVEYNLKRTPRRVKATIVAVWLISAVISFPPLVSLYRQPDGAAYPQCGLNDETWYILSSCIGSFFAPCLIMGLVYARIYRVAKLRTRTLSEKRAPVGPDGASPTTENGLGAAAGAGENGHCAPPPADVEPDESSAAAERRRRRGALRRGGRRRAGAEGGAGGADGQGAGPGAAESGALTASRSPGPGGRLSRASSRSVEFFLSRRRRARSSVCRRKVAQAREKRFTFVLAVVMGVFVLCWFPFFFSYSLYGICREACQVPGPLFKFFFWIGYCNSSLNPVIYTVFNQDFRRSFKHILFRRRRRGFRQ
Voltage-gated potassium channel subunit beta-2 (Rattus norvegicus), sequence (P62483 whole entry, looked up): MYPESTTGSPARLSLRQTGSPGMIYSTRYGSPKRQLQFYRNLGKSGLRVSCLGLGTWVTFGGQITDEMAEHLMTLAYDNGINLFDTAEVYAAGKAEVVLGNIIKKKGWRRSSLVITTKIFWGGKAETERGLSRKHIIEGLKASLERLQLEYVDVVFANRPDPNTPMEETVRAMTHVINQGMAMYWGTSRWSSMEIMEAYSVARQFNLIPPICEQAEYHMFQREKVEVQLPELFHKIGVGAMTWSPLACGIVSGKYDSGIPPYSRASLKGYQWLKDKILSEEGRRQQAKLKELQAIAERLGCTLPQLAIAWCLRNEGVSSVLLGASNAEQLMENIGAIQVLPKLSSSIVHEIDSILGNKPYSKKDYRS

Turning to `COc1cccc(C(=O)OCn2nnc3ccccc3c2=O)c1`, the cell count in assay [1] came to 592. In addition, the inhibition in assay [1] was -5.6% (inactive); in assay [3] it was -14.7% (inactive); in assay [7], 17.1% (inactive); in assay [8] it was 31.3% (inactive). Further, the inhibition of aggregation in assay [2] is 16.9% (inactive). Also, the figures for the nuclei count in assay [2] and in assay [3] were 89.6% and 119%, respectively. Moreover, the fluorescence slope in assay [4] was -0.616 (inactive). For the same compound, in assay [5], the NADPH fluorescence slope is 4.3e-05 (inactive). Moreover, the slope in assay [6] was 0.00615 (inactive).
On to `COc1ccc(C/C(N)=N/n2cnnc2)cc1Cl`, for which, in assay [1], the cell count is 356. Besides, the inhibition in assay [1] is -3.8% (inactive); in assay [3], -14.7% (inactive); in assay [7], 6.09% (inactive); in assay [8] it was 35.6% (inactive). The inhibition of aggregation in assay [2] was -13.5% (inactive). Besides, the nuclei count came out at 99.1% in assay [2] and 107% in assay [3]. The fluorescence slope in assay [4] is -0.447 (inactive). Besides, the NADPH fluorescence slope in assay [5] was -3.3e-05 (inactive). Besides, the slope in assay [6] was 0.00222 (inactive).
Turning to `Cc1ccc(C(=O)CC2(O)C(=O)N(CN3CCOCC3)c3ccccc32)cc1` (centres undefined), the cell count in assay [1] was found to be 396. Also, the inhibition was -8.1% (inactive) in assay [1], -52.9% (inactive) in assay [3], -4.62% (inactive) in assay [7] and 5.37% (inactive) in assay [8]. Besides, the inhibition of aggregation in assay [2] is -5.7% (inactive). Moreover, the nuclei count in assay [2] was found to be 103%; in assay [3], 99.1%. Moreover, in assay [4], the fluorescence slope is -0.367 (inactive). In assay [5], the NADPH fluorescence slope was 8.1e-06 (inactive). Also, in assay [6], the slope is 0.00346 (inactive).
Turning to `COc1ccc(C2CC(c3cccc(C)c3)n3ncnc3N2)cc1` (centres undefined), in assay [1], the cell count was found to be 595. The inhibition in assay [1] was 5.1% (inactive); in assay [3], 4% (inactive); in assay [7], -16.2% (inactive); in assay [8], 2.59% (inactive). In assay [2], the inhibition of aggregation was 0% (inactive). The nuclei count in assay [2] is 97.8%; in assay [3], 111%. In addition, the fluorescence slope in assay [4] was -0.569 (inactive). Also, the NADPH fluorescence slope in assay [5] was 1.9e-05 (inactive). The slope in assay [6] was 0.00625 (inactive).
Turning to `COc1ccc(N2CCN(Cc3nc(-c4ccc(Cl)cc4Cl)no3)CC2)cc1`, the cell count in assay [1] was found to be 596. Moreover, the inhibition in assay [1] was -0.7% (inactive); in assay [3] it was -48.8% (inactive); in assay [7], 18.6% (inactive); in assay [8], 22.1% (inactive). Also, the inhibition of aggregation in assay [2] is 4.9% (inactive). The values for the nuclei count in assay [2] and in assay [3] were 106% and 122%, respectively. In addition, the fluorescence slope in assay [4] is -0.421 (inactive). Besides, the NADPH fluorescence slope in assay [5] was -7.7e-05 (inactive). Further, the slope in assay [6] was 0.00526 (inactive).
`COc1ccc(OC)c(Nc2nc(-c3sc(N)nc3C)cs2)c1`: the cell count in assay [1] was determined as 715. Further, the inhibition in assay [1] is -8.6% (inactive); in assay [3], -77.1% (inactive); in assay [7] it was -4.79% (inactive); in assay [8], -10.6% (inactive). In assay [2], the inhibition of aggregation is 11.3% (inactive). For the same compound, the nuclei count in assay [2] is 104%; in assay [3], 105%. The fluorescence slope in assay [4] was -0.34 (inactive). Besides, in assay [5], the NADPH fluorescence slope is -4.1e-05 (inactive). Moreover, the slope in assay [6] is 0.00384 (inactive).
As for `COc1cc(-c2nnc(SCc3c(F)cccc3Cl)o2)cc(OC)c1OC`, the cell count in assay [1] stood at 803. Moreover, the inhibition is 4.4% (inactive) in assay [1], 3.2% (inactive) in assay [3], -11.9% (inactive) in assay [7] and 1.41% (inactive) in assay [8]. Also, the inhibition of aggregation in assay [2] was 8.8% (inactive). For the same compound, the nuclei count came out at 103% in assay [2] and 106% in assay [3]. Further, the fluorescence slope in assay [4] was -0.493 (inactive). In addition, the NADPH fluorescence slope in assay [5] was -1.6e-06 (inactive). For the same compound, in assay [6], the slope was 0.00634 (inactive).
On to `CC1CCN(C(=O)CSc2nnc(Cc3cc(=O)[nH]c(=O)[nH]3)n2-c2ccc(Cl)cc2)CC1`, for which the cell count in assay [1] was 713. The inhibition in assay [1] is -6.3% (inactive); in assay [3], 1.4% (inactive); in assay [7], -3.8% (inactive); in assay [8], 16.5% (inactive). Further, the inhibition of aggregation in assay [2] was 14.9% (inactive). Further, the figures for the nuclei count in assay [2] and in assay [3] were 87.4% and 105%, respectively. For the same compound, the fluorescence slope in assay [4] was -0.602 (inactive). In addition, the NADPH fluorescence slope in assay [5] is -8.2e-06 (inactive). Besides, in assay [6], the slope is 0.00679 (inactive).
With `COc1ccc(-n2c(SCC#N)nc3ccccc3c2=O)cc1`, the cell count in assay [1] came to 314. Besides, the inhibition in assay [1] is -4.7% (inactive); in assay [3], -11% (inactive); in assay [7], -8.69% (inactive); in assay [8] it was -76.1% (inactive). In addition, in assay [2], the inhibition of aggregation was -15.4% (inactive). The nuclei count in assay [2] was 105%; in assay [3], 118%. Further, the fluorescence slope in assay [4] was -0.491 (inactive). Moreover, in assay [5], the NADPH fluorescence slope was 7e-05 (inactive). In addition, the slope in assay [6] is 0.00655 (inactive).
As to `O=C(Cn1cnc2c(nnn2Cc2ccc(Cl)cc2)c1=O)NCC1CCCO1` (centres undefined), in assay [1], the cell count came out at 641. Further, the inhibition in assay [1] is -18.8% (inactive); in assay [3], -89.9% (inactive); in assay [7] it was 16.8% (inactive); in assay [8] it was 26% (inactive). Further, the inhibition of aggregation in assay [2] is -21.6% (inactive). For the same compound, the nuclei count in assay [2] was 89.2%; in assay [3] it was 132%. Further, in assay [4], the fluorescence slope is -0.522 (inactive). Besides, the NADPH fluorescence slope in assay [5] was -4.5e-06 (inactive). Further, the slope in assay [6] is 0.00509 (inactive).
Turning to `COc1ccccc1NC(=O)Cn1nnc(-c2ccccc2NC(=O)c2ccco2)n1`, the cell count in assay [1] was 317. The inhibition is 6.2% (inactive) in assay [1], -29.7% (inactive) in assay [3], 16.8% (inactive) in assay [7] and 37.7% (inactive) in assay [8]. Also, in assay [2], the inhibition of aggregation was -19% (inactive). Also, the nuclei count in assay [2] is 86.5%; in assay [3], 117%. Moreover, the fluorescence slope in assay [4] is -0.408 (inactive). In addition, in assay [5], the NADPH fluorescence slope is -1.3e-05 (inactive). Further, the slope in assay [6] was 0.00705 (inactive).
`COCCn1c(SCC(=O)Nc2cccc(OC)c2)nnc1-c1ccccc1`: the cell count in assay [1] came to 690. The inhibition in assay [1] was 2.1% (inactive); in assay [3], -16% (inactive); in assay [7], -0.479% (inactive); in assay [8] it was 19.1% (inactive). Moreover, the inhibition of aggregation in assay [2] is 6.3% (inactive). Moreover, the nuclei count came to 96.7% in assay [2] and 117% in assay [3]. The fluorescence slope in assay [4] is -0.492 (inactive). For the same compound, the NADPH fluorescence slope in assay [5] is -3.1e-05 (inactive). Moreover, in assay [6], the slope was 0.00579 (inactive).
Take `Cc1ccccc1NC(=O)CSc1nc(N)c(C#N)c(-c2cccs2)c1C#N`: the cell count in assay [1] was determined as 440. Further, the inhibition is -0.3% (inactive) in assay [1], -12.2% (inactive) in assay [3], 11.6% (inactive) in assay [7] and 14.3% (inactive) in assay [8]. In assay [2], the inhibition of aggregation is -16.8% (inactive). In addition, the nuclei count amounted to 110% in assay [2] and 98.8% in assay [3]. For the same compound, in assay [4], the fluorescence slope was -0.475 (inactive). Moreover, in assay [5], the NADPH fluorescence slope is -4.8e-05 (inactive). The slope in assay [6] was 0.00696 (inactive).
Turning to `COc1cc(C(=O)OC(C)CN2CCCC2)cc(OC)c1OC` (centres undefined), the cell count in assay [1] was 286. Moreover, the inhibition in assay [1] is 2.9% (inactive); in assay [3], 30.9% (inactive); in assay [7] it was 5.11% (inactive); in assay [8], 11.1% (inactive). Further, in assay [2], the inhibition of aggregation is -4.1% (inactive). Also, the nuclei count in assay [2] and in assay [3] was 101% in each case. Also, the fluorescence slope in assay [4] was -0.324 (inactive). In addition, the NADPH fluorescence slope in assay [5] was -5.1e-05 (inactive). Moreover, in assay [6], the slope was 0.00369 (inactive).

As usually defined, the inhibition is the change of the read-out against control, counted positive when it falls.
